Experimental data as given in PubChem BioAssay (NCI).
Compounds without any hit were thinned out: in the full panel of roughly 83,000, 20% have a hit.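 Growth was measured after 48 h exposure to one concentration of compound in 96-well plates. Values under 10 count as active.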 A number with no mark means an inactive call. Calls of active or inactive are those of the source.

Assays:
Test in all cases: NCI-60 one-dose screen, 48 h (100 = growth as untreated, 0 = no growth, -100 = all killed)
Details in all cases: 10 µM unless noted
[1] = system: SK-MEL-2 melanoma
[2] = system: SN12C renal
[3] = system: UO-31 renal
[4] = system: TK-10 renal
[5] = system: ACHN renal
[6] = system: CAKI-1 renal
[7] = system: A498 renal
[8] = system: CCRF-CEM leukemia
[9] = system: MOLT-4 leukemia
[10] = system: RPMI-8226 leukemia
[11] = system: OVCAR-8 ovarian
[12] = system: OVCAR-5 ovarian
[13] = system: OVCAR-4 ovarian
[14] = system: SK-OV-3 ovarian
[15] = system: IGROV1 ovarian
[16] = system: OVCAR-3 ovarian
[17] = system: HS 578T breast
[18] = system: NCI/ADR-RES ovarian
[19] = system: SR leukemia

| SMILES | growth [1] | growth [2] | growth [3] | growth [4] | growth [5] | growth [6] | growth [7] | growth [8] | growth [9] | growth [10] | growth [11] | growth [12] | growth [13] | growth [14] | growth [15] | growth [16] | growth [17] | growth [18] | growth [19] |
| --- | --- | --- | --- | --- | --- | --- | --- | --- | --- | --- | --- | --- | --- | --- | --- | --- | --- | --- | --- |
| Cc1ccc(Cn2c(-c3nonc3N)nc3ccccc32)cc1 | 78.2% | 96.3% | 66.2% | 90.4% | 92.3% | 69.7% | 40.4% | 67.2% | 56.2% | 91% | 88.3% | 81.2% | 87.1% | 80.4% | 67.2% | 71.8% |  |  |  |
| NCCSC(c1ccccc1)(c1ccccc1)c1ccccc1 | 25.6% | 23.7% | 42.7% | 54.6% | 46.2% | 15.9% | 24.1% | 2.43% (active) | 3.39% (active) | -24.7% (active) | 25% | 13.1% | 33.6% | 27.6% | 22.2% | 2.29% (active) | 16.8% | -21.9% (active) |  |
| FC(F)(F)c1cccc(-n2nnc3cnc(Nc4ccc(N5CCCCC5)cc4)nc32)c1 | 96.8% | 91% | 100% | 97.2% | 56% | 72.9% | 89.4% | 34.1% | 63% | 90.9% | 37.5% | 74.3% | -9.56% (active) | 80.2% | 88.8% | 82.4% | 76.5% | 76.9% |  |
| O=C(CN1CCN(c2cc3c(cc2F)c(=O)c(C(=O)O)cn3C2CC2)CC1)Nc1ccc(C(=O)/C=C/c2ccc(Cl)cc2)cc1 | 113% | 94.2% | 94.6% | 111% | 107% | 102% | 102% | 99.5% | 110% | 90.2% | 98% | 115% | 95.4% | 110% | 121% | 128% | 108% | 111% |  |
| c1ccc([P+](CCC[P+](c2ccccc2)(c2ccccc2)c2ccccc2)(c2ccccc2)c2ccccc2)cc1 | 71.1% | 78% | 82.3% | 81.8% | 98.5% | 94.7% | 86.1% | 45.8% | 79.6% | 1.19% (active) | 70.6% | 89.7% | 66.7% | 93.2% |  | 54.1% | 94.8% | 104% |  |
| Clc1cccc(Cl)c1Cn1c(-c2cncs2)nc2ccccc21 | 73.3% | 81.6% | 68.3% | 85.1% | 86.8% | 66.5% | 125% | 85% | 62.9% | 56.7% | 87% | 94% |  | 96.3% | 82.6% | 90.5% | 97% |  |  |
| COc1ccc(/C=N/NC(=O)Cn2c(Cc3cccc4ccccc34)nc3ccccc32)cc1 | 99.5% | 93.1% | 72.1% | 105% | 107% | 83.8% | 85.5% | 91% | 69.5% | 88.3% | 93.7% | 96% | 104% | 106% | 108% | 101% | 95.8% | 93.6% |  |
| COc1cc(CNC(=O)CCSc2nc3ccccc3c(=O)n2Cc2cc(OC)c(OC)c(OC)c2)cc(OC)c1OC | -9.25% (active) | 50.7% | 47.2% | 62% | 48.9% | 34.3% | 21.7% | 35.5% | 18.8% | 39.2% | 48.2% | 68.3% | 58.9% | 27.3% | 51.3% |  | 57.4% | 17.4% |  |
| CCCCNC(=O)NS(=O)(=O)c1ccc(N2N=C(c3ccc(C)cc3C)CC2c2ccc(OC)cc2)cc1 (stereo unspecified) | 81.3% | 75% | 59.7% | 88.7% | 64% | 70.8% | 52.9% | 54.3% | 52.3% | 40.3% | 62.9% | 89.6% | 68.4% | 101% |  | 75.2% | 87.3% | 45% |  |
| Cn1cc(C=O)c2ccccc21 | 109% | 91.7% | 60.6% | 102% | 93.5% | 94.6% | 95.4% | 90.6% | 92% |  | 95.2% | 101% |  | 101% | 88.6% | 106% | 107% | 100% |  |
| CC(C(=O)n1cc(-c2ccccc2)c(-c2ccccc2)c1)c1ccccc1 (stereo unspecified) | 104% | 108% | 88.6% | 98.8% | 115% | 91.6% | 99.8% | 103% | 102% | 98.2% | 99.2% | 106% | 107% | 105% | 111% | 118% | 115% | 106% |  |
| O=C(CN1CCN(c2cc3c(cc2F)c(=O)c(C(=O)O)cn3C2CC2)CC1)Nc1ccc(C(=O)/C=C/c2ccccc2)cc1 | 53.7% | 11.3% | 45% | 39.9% | 40.1% | 73.1% | 57.7% | 15.2% | 19% | 2.45% (active) | 6.3% (active) | 82.6% | 86.4% | 93.6% | 42.9% | 54.9% | 51.9% | 93.5% |  |
| COc1cc(/C=C/C(=O)c2ccc(NC(=O)CN3CCN(c4cc5c(cc4F)c(=O)c(C(=O)O)cn5C4CC4)CC3)cc2)cc(OC)c1OC | 30% | 10.3% | 2.96% (active) | 19.1% | 10.8% | 57.2% | -43.8% (active) | -13.7% (active) | -1.1% (active) | -18.8% (active) | 4.74% (active) | 16.9% | 16.4% | 33.3% | -1.19% (active) | -25.8% (active) | 76.8% | 98.2% |  |
| CC(=O)OC[Si](C)(C)c1ccccc1 | 126% | 99.6% | 94.9% | 107% | 106% | 92.1% | 103% | 108% | 112% |  | 101% | 108% | 103% | 103% | 114% | 112% | 103% | 112% |  |
| COc1cc2c(cc1OC)C1(C)N(CC2)C(=O)OC1(C)C (stereo unspecified) | 120% | 101% | 91.3% | 102% | 107% | 102% | 78.8% | 106% | -75.3% (active) |  | 98.4% | 107% | 99.5% | 107% | 109% | 114% | 98.1% | 105% |  |
| c1ccc2nc(-c3ccc4ccccc4n3)ccc2c1 | 88% | 95.9% | 78.4% | 116% | 96.4% | 83.2% | 97.3% |  | 88.3% | 90.8% | 98.6% | 97.2% | 92.3% | 90.1% | 79.5% | 97.4% | 105% | 99.7% | 86.8% |
| N#CC1=C(N)OC2=C(C(=O)CCC2)C1c1ccco1 (stereo unspecified) | 97.8% | 107% | 79.3% | 96.4% | 104% | 93% | 112% | 107% | 97.9% | 100% | 103% | 104% | 106% | 98.2% | 107% | 113% |  | 103% |  |
| Cc1nn(-c2ccc(Cl)cc2)c(=O)n1CCOc1ccccc1Cl | 126% | 93.6% | 94.9% | 108% | 78.9% | 85.7% | 103% | 86.4% | 97.2% | 88.9% | 92.7% | 102% | 68.1% | 92.9% | 117% | 121% |  | 89.9% |  |
